Assay outcomes from PubChem.
Compounds with a hit are over-represented: about 1.1% of the library has one in this group of screens.
HTR5A inv ag: HTR5A inverse agonists in luminescence cell assay, primary screen, counter-screen for OPRM1-OPRD1 heterodimer inverse agonist project, full-deck HTS | 5-hydroxytryptamine receptor 5A (Homo sapiens), P47898 | actives 0.083% (n = 340,000) | AID 504634, 2011 | inhibition, % at 9.3 µM | HTR5A cell line, inverse agonism; in the data active means inhibition mostly above about 23%, no sharp cut-off; inactive means mostly below about 18%;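 further: 0% = cells with DMSO and 100% = no-cell wells with DMSO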
Target sequence (P47898 whole entry, looked up): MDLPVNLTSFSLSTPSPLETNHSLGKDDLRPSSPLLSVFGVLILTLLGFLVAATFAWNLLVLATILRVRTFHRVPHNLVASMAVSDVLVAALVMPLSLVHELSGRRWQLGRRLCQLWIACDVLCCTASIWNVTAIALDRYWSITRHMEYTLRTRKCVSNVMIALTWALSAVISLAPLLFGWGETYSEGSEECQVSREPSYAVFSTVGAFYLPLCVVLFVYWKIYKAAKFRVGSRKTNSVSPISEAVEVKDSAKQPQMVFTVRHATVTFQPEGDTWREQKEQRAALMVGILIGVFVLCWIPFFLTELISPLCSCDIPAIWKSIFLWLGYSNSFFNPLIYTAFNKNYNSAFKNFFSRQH
HTR5A ag: HTR5A agonists in luminescence cell assay, primary screen, counter-screen for OPRM1-OPRD1 heterodimer agonist project, full-deck HTS | 5-hydroxytryptamine receptor 5A (Homo sapiens), P47898 | cell-based | activation, % at 9.3 µM | actives 0.61% (n = 340,000) | AID 504692, 2011; in the data active means activation mostly above about 9.5%, no sharp cut-off; inactive means mostly below about 7.6%;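 further: 0% = cells with vehicle only and 100% = reference agonist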
MOR-DOR ag-1: agonists of OPRM1-OPRD1 heterodimerization, primary screen, cell-based, luminescence; Mu-type opioid receptor (Homo sapiens) + Delta-type opioid receptor (Homo sapiens), …; cells; activation, % at 9.3 µM; actives 0.3% (n = 340,000); AID 504326, 2011;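 further: 0% = vehicle-treated cells and 100% = reference agonist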
OPRM1-OPRD1 inv: inverse agonists of MOR-DOR heterodimerization, primary screen, cell-based, luminescence | Mu-type opioid receptor (Homo sapiens) + Delta-type opioid receptor (Homo sapiens), … | cell-based MOR-DOR heterodimer luminescence, inverse agonism | inhibition, % at 9.3 µM | actives 0.21% (n = 340,000) | AID 504357, 2011; in the data active means inhibition above about 22%, passing the limit was not always enough;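 further: 0% = cells with DMSO and 100% = wells without cells with DMSO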
MOR-DOR ag-2: OPRM1-OPRD1 heterodimerization promoters, counter-screen for HTR5A agonist project, cell-based, luminescence; actives 13% (n = 800); AID 504913, 2011; U2OS counter-screen cells, complementation luminescence, 3 h; shares compounds with HTR5A ag; activation, % at 9.3 µM
HTR5A ag conf: HTR5A agonists, retest of hits, confirmation, cell-based, luminescence; shares compounds with HTR5A ag; HTR5A agonist cell assay; activation, % at 9.3 µM; actives 17% (n = 800); AID 504915, 2011; in the data active means activation above about 17%;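 further: 0% = cells with vehicle only and 100% = full reference agonist response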
Starred values were filed as active, the others as inactive. Unless noted, no stated cut-off is given here; in the data, active means activation above about 18%; inactive means the rest.

`CCN(CC)S(=O)(=O)c1cc(NC(=O)CN2CCN(c3ccccn3)CC2)ccc1C` gave HTR5A inv ag 1, HTR5A ag 6, MOR-DOR ag-1 -2 and OPRM1-OPRD1 inv 11.
For Cc1ccc(O)c(C(=O)/C=C/c2ccc3c(c2)OCCO3)c1 the results were HTR5A inv ag -38, HTR5A ag 16*, MOR-DOR ag-1 -1, OPRM1-OPRD1 inv 5, MOR-DOR ag-2 3 and HTR5A ag conf 10.
Cc1ccccc1-c1cc(C(=O)Nc2sc(C)c(C)c2C(N)=O)c2ccccc2n1 was read as HTR5A inv ag -45, HTR5A ag 17*, MOR-DOR ag-1 -1, OPRM1-OPRD1 inv 5, MOR-DOR ag-2 5 and HTR5A ag conf -2.
Screening O=C(CN1C(=O)NC(c2ccc(F)cc2)C1=O)Nc1ccc2c(c1)OCCO2 (stereo not given) returned HTR5A inv ag -6, HTR5A ag 3, MOR-DOR ag-1 -5 and OPRM1-OPRD1 inv 19.
Screening CCOc1ccccc1N1CCN(C(=O)c2cc3c(s2)CCC3)CC1 returned HTR5A inv ag 0, HTR5A ag 0, MOR-DOR ag-1 1 and OPRM1-OPRD1 inv -7.
For CCN(CC)CCNCc1cc(Cl)c(OCC(=O)Nc2ccccc2)c(OC)c1 the results were HTR5A inv ag 4, HTR5A ag 0, MOR-DOR ag-1 0 and OPRM1-OPRD1 inv 1.
Screening CSc1ccccc1NC(=O)N1CCCC(C(=O)c2ccc3c(c2)OCO3)C1 (stereo not given) returned HTR5A inv ag 1, HTR5A ag 1, MOR-DOR ag-1 -2 and OPRM1-OPRD1 inv 9.
For COc1ccc(NC(=O)O/N=C2/CCCc3ccc(OC)cc32)cc1 the results were HTR5A inv ag -69, HTR5A ag 19*, MOR-DOR ag-1 -2, OPRM1-OPRD1 inv 12, MOR-DOR ag-2 2 and HTR5A ag conf 28*.
Screening Cc1ncc([N+](=O)[O-])n1CC(=O)Nc1ccc(F)c(Cl)c1 returned HTR5A inv ag -10, HTR5A ag 3, MOR-DOR ag-1 -4 and OPRM1-OPRD1 inv 20.
Screening COc1ccccc1-c1nc(C#N)c(N2CCc3ccccc3C2)o1 returned HTR5A inv ag -26, HTR5A ag 9, MOR-DOR ag-1 1 and OPRM1-OPRD1 inv -7.
For COc1ccc2c(c1)/C(=N/OC(=O)c1cccs1)CCC2 the results were HTR5A inv ag -117, HTR5A ag 22*, MOR-DOR ag-1 4, OPRM1-OPRD1 inv -26, MOR-DOR ag-2 3 and HTR5A ag conf 31*.
Cc1ccc2nc(-c3ccc(O)cc3)c(Nc3ccc4c(c3)OCCO4)n2c1 was read as HTR5A inv ag -166, HTR5A ag 22*, MOR-DOR ag-1 2, OPRM1-OPRD1 inv -14, MOR-DOR ag-2 1 and HTR5A ag conf 58*.
For O=C(NCCc1c[nH]c2ccccc12)C(=O)NCC1OCCCN1S(=O)(=O)c1ccc(F)cc1 (stereo not given) the results were HTR5A inv ag -59, HTR5A ag 16*, MOR-DOR ag-1 -1, OPRM1-OPRD1 inv 8, MOR-DOR ag-2 4 and HTR5A ag conf 24*.
`COc1ccc(N(C)C(=O)c2cc3c(s2)-c2c(C)cccc2OC3)c(OC)c1` gave HTR5A inv ag 13, HTR5A ag -2, MOR-DOR ag-1 -1 and OPRM1-OPRD1 inv 3.
Screening COc1cc(C(=O)NCC(=O)N/N=C/c2ccc(OC(=O)c3ccco3)cc2)cc(OC)c1OC returned HTR5A inv ag -9, HTR5A ag 22*, MOR-DOR ag-1 -2, OPRM1-OPRD1 inv 11, MOR-DOR ag-2 1 and HTR5A ag conf 4.
Cc1cccc2sc(NNC(=O)c3ccc(S(=O)(=O)N4CCCC(C)C4)cc3)nc12 (stereo not given) was read as HTR5A inv ag -42, HTR5A ag 17*, MOR-DOR ag-1 13, OPRM1-OPRD1 inv -75, MOR-DOR ag-2 8 and HTR5A ag conf 3.
CC(=O)c1ccc(OCCCOc2cccc3cccnc23)cc1 was read as HTR5A inv ag -4, HTR5A ag 1, MOR-DOR ag-1 -2 and OPRM1-OPRD1 inv 11.
Screening O=C(CSC1=NCCN1)Nc1cccc(C(F)(F)F)c1 returned HTR5A inv ag -57, HTR5A ag 23*, MOR-DOR ag-1 -2, OPRM1-OPRD1 inv 8, MOR-DOR ag-2 24* and HTR5A ag conf 5.
`Cc1ccc2nc(-c3ccccc3O)c(Nc3ccc4c(c3)OCCO4)n2c1` gave HTR5A inv ag -54, HTR5A ag 20*, MOR-DOR ag-1 0, OPRM1-OPRD1 inv 1, MOR-DOR ag-2 4 and HTR5A ag conf 37*.
`CN(C)S(=O)(=O)c1cc(C(=O)Nc2ccccc2C(=O)NC2CC2)ccc1Cl` gave HTR5A inv ag 26, HTR5A ag -10, MOR-DOR ag-1 -3 and OPRM1-OPRD1 inv 12.
`O=C(Nc1ccsc1C(=O)O)c1ccc(Cl)cc1` gave HTR5A inv ag 13, HTR5A ag -3, MOR-DOR ag-1 -2 and OPRM1-OPRD1 inv 10.
For O=[n+]1c2c(n([O-])c3cc(F)c(N4CCCC4)cc31)CCCC2 the results were HTR5A inv ag -35, HTR5A ag 15*, MOR-DOR ag-1 -2, OPRM1-OPRD1 inv 11, MOR-DOR ag-2 1 and HTR5A ag conf 40*.
CC(C)(C)NC(=O)NC(=O)COC(=O)COc1ccc2c(c1)CCC2 was read as HTR5A inv ag -54, HTR5A ag 20*, MOR-DOR ag-1 6, OPRM1-OPRD1 inv -36, MOR-DOR ag-2 10 and HTR5A ag conf 4.
Cc1ccc(NC2CCCN(C(=O)CCN3CCOCC3)C2)cc1C (stereo not given) was read as HTR5A inv ag 1, HTR5A ag 5, MOR-DOR ag-1 -3 and OPRM1-OPRD1 inv 18.
`O=C(c1ccc(Cl)c(S(=O)(=O)N2CCCC2)c1)N1CCN(c2ncccn2)CC1` gave HTR5A inv ag -55, HTR5A ag 20*, MOR-DOR ag-1 -3, OPRM1-OPRD1 inv 17, MOR-DOR ag-2 2 and HTR5A ag conf 0.
For COc1cccc(N(CC(=O)NCCSc2ccccn2)S(=O)(=O)c2ccccc2)c1 the results were HTR5A inv ag -22, HTR5A ag 4, MOR-DOR ag-1 5 and OPRM1-OPRD1 inv -37.
Screening CCOc1cc(/C=C2\CN(C)C/C(=C\c3ccc(O)c(OCC)c3)C2=O)ccc1O returned HTR5A inv ag 16, HTR5A ag -5, MOR-DOR ag-1 -5 and OPRM1-OPRD1 inv 22.
